About 8,600 (12%) of roughly 69,000 compounds showed an effect of 50% or more. What follows is part of a selection rich in strong results, with near analogues and random picks from the rest.
Tested on: Plasmodium berghei
Experiment: Screen against P. berghei liver stage (PbLuc), transformed with Luciferase, at 10uM
Type: functional, HepG2
Details: tested at 10 uM

Row | SMILES | INHIBITION [%]
1 | CCc1noc(CS(=O)(=O)CC=C(C)C)n1 | 21.9
2 | CCOCCN1CCN(CC(=O)N2CCCC2)CC1C (stereo not drawn) | 66.5
3 | Cc1cc(N2CCN(C(=O)CCc3scnc3C)CC2)nc(N)n1 | -6.72
4 | Cc1cc(C)n(CCN2CCC(N(C)Cc3nnc(C)n3C)C2)n1 (stereo not drawn) | 54.6
5 | CC(=O)N1[C@H](CN(C)C)C[C@@H]2CN(c3ncc(F)cn3)CC[C@@H]21 | -0.804
6 | COc1ccc(Cl)cc1C(=O)N1C[C@@H](NC(=O)N(C)C)[C@H](C(C)C)C1 | 0.76
7 | CC(C)(C)c1cc(C(=O)N2CCC(c3cnccn3)CC2)[nH]n1 | 29.9
8 | O=C(CN1CCS(=O)(=O)CC1)NC1CCCc2ccccc21 (stereo not drawn) | -17.2
9 | CCn1ncc2c1C(COCC1CC1)CN(S(=O)(=O)N(C)C)C2 (stereo not drawn) | 35.1
10 | CC(C)NC(=O)CNC(=O)c1csc(Cc2ccccc2F)n1 | -20.6
11 | Cn1ccc2cc(C(=O)Nc3nc[nH]n3)ccc21 | 11.6
12 | CN(CCC(N)=O)Cc1cc(Br)cs1 | 24
13 | O=C(c1cccnc1)N1CCC2(CC1)CN(c1ccccn1)CCO2 | -13.2
14 | CC(=O)c1cccc(OCCCC(=O)N(C)Cc2cccc(O)c2)c1 | 23.5
15 | COC1CCCN(Cc2cc(O)c3cc(C)cc(C)c3n2)C1 (stereo not drawn) | 61.2
16 | NC(=O)Cn1cnc2nc3n(c2c1=O)CCC3 | -17
17 | Fc1ccc(CN2CCO[C@H]3[C@H](OCC4CCCC4)CC[C@@H]32)cc1 | 66.8
18 | Cc1nn(C)c(C)c1C1CCCN1Cc1nc(C)c2ccccc2n1 (stereo not drawn) | 12.7
19 | COc1cccc2[nH]c(C(=O)N3CCNCC3C(N)=O)cc12 (stereo not drawn) | 12.285
20 | CCC(=O)N1CCCN(c2cncc(-n3nc(C)cc3C)n2)CC1 | 13.2
21 | COc1ccc(CN(C(=O)C2CCCOC2)c2ccncc2)cc1 (stereo not drawn) | 66.3
22 | O=c1[nH]ncc(NCCOc2ccc3c(c2)OCO3)c1Cl | 20.3
23 | Cc1cc(C(F)F)nn1CC(=O)NCc1nccn1C | 8.32
24 | CC(C)SCC(=O)N1CCc2c(nc(N(C)C)nc2N(C)C)C1 | 61.1
25 | c1cnc(N2CCC3(CC2)CC(NCC2CC2)c2ccccc23)nc1 (stereo not drawn) | 88.1

Row | SMILES | INHIBITION [%]
26 | OC1(Cn2ccc3ncccc32)CCN(Cc2cccs2)CC1 | 64.1
27 | Cn1cnc(S(=O)(=O)N2CCCc3c(F)cc(F)cc32)c1Cl | 30.3
28 | NCCc1nc(N[C@@H](CO)c2ccccc2)c2ccccc2n1 | 31.9
29 | CSc1ccc(C(=O)N2CCOCC2c2c(C)nn(C)c2C)o1 (stereo not drawn) | 23.4
30 | CCn1cnnc1CNC(=O)NC(c1ccc(OC)cc1)C1CC1 (stereo not drawn) | 32.5
31 | c1ccc(Cc2noc(CN(Cc3cccs3)CC3CCCO3)n2)cc1 (stereo not drawn) | 15.3
32 | COc1ccccc1OCCN1CCC(N2CCNC2=O)CC1 | 36.4
33 | Cc1cc(C)n(CCNc2ncnc3c2NC(=O)CN3)n1 | 44.1
34 | CN(Cc1ccncc1)c1cncc(Br)c1 | 33.4
35 | CC(c1nccs1)n1cc(-c2cc(CN3CCCCC3)cs2)nn1 (stereo not drawn) | 21.5
36 | CC(=O)N1CCc2nc(N(C)C)nc(NCCc3ccccc3)c2CC1 | 79.7
37 | CCCc1nnsc1C(=O)NCC(O)c1ccoc1 (stereo not drawn) | 15.5
38 | CN(C)CCO[C@@H]1CC[C@H]2[C@H]1OCCN2C(=O)c1ccncc1 | 29.3
39 | Cc1cc(N2CCN(C(=O)c3cc(Cl)c[nH]3)CC2)nc(N)n1 | 50.1
40 | Cc1nn(C)c2cn(C(C)C(=O)NCc3ccc(F)cc3)nc12 (stereo not drawn) | 19.3
41 | O=C(CN1CCOC(CNc2cccnn2)C1)N1CCCCC1 (stereo not drawn) | -55.4
42 | COCCN1CCN(S(=O)(=O)C2CC2)Cc2ccc(C)nc21 | 0.804
43 | CSCC(=O)N1CCOC(c2nc(C)n[nH]2)C1 (stereo not drawn) | 36.8
44 | CC(C)CN1C(=O)C2(CCN(Cc3cccs3)C2)c2ccccc21 (stereo not drawn) | 20.4
45 | COC(=O)CCNC(=O)c1ccc(OCc2ccccc2)nc1 | -8.91
46 | CCS(=O)(=O)N1CCC2(CN(c3ccsc3)C(=O)CN2C)C1 (stereo not drawn) | 1.9
47 | CC(C)C(=O)N1CCCC2(C1)CN(c1nncs1)CCO2 (stereo not drawn) | 30.3
48 | CC(C)c1noc(C(C)N2CCN(Cc3nc4ccccc4[nH]3)CC2)n1 (stereo not drawn) | 53.3
49 | COC(=O)Cn1ccc(=O)c2ccc(OC)cc21 | -20
50 | N[C@H]1CN(S(=O)(=O)N2CCCC2)C[C@@H]1c1ccccc1 | 44.2

Row | SMILES | INHIBITION [%]
51 | CC(C)n1cc(CN2CCCN(C(=O)CN3CCCC3=O)CC2)cn1 | 33.7
52 | Cc1ccc(CN2C[C@@H]3CCCO[C@@H]3[C@H](N(C)Cc3ccco3)C2)o1 | 18.5
53 | N#Cc1ccc(CN2CCc3sccc3C2)c(F)c1 | 4.95
54 | Cc1cc2c(cc1NC(N)=O)OCO2 | 43.2
55 | Cc1cccc(-c2ccc(C(=O)N3CCN(C4CC4)CC3)c(=O)[nH]2)c1 | 21.8
56 | Cc1ccc(C(=O)N2CCN(CCCSCC#N)CC2)cc1F | 5.41
57 | COc1cc(CNC(C)Cn2cccn2)cc(OC)c1 (stereo not drawn) | 25.1
58 | Cc1nc(-c2ccco2)ccc1C(=O)NCC(=O)N1CCCCC1 | -5.65
59 | Cc1cnc(CNc2ccccc2CN(C)C(=O)c2cccs2)o1 | 55.6
60 | Cc1nc(COC[C@@]23CCC[C@@H]2CN(CC2CCOCC2)C3)cs1 | -5.63
61 | COc1c(C(=O)NCC(C)C)nnn1Cc1ccccc1 | 53.2
62 | CSc1ccc(CN2CCCC3(CNC(=O)c4ccccc4O3)C2)cc1 (stereo not drawn) | 73.7
63 | O=C(NCCN1CCCCC1)c1ccn(-c2ccccc2)n1 | 19.6
64 | CN(CC1Cc2ccccc2CN1C)C(=O)CSc1nccn1C (stereo not drawn) | 40.9
65 | COCc1cc(N(C)Cc2ccccn2)nc(C(C)(C)C)n1 | 27.7
66 | O=C(c1ncccn1)N1CCC[C@]2(C[C@@H](OCC3CC3)CO2)C1 | 34.6
67 | O=S(=O)(NCC1OCCc2cn(Cc3ccccn3)nc21)C1CC1 (stereo not drawn) | 10.7
68 | CCn1nc2c(cc1=O)CN(CC(=O)Nc1nnc(C)s1)CC2 | -29.8
69 | CC(C)Cc1nc(C[S+]([O-])CC(=O)NCc2ccccc2)no1 (stereo not drawn) | -5.1
70 | C/N=C1\c2cc3cc(OC)ccc3n2CCN1C | -6.09
71 | CC(C)c1nn(C)cc1CNCc1ccnc(N(C)C)c1 | 23.7
72 | Cc1nnc(SCC(=O)NCc2ccc3c(c2)CCC(=O)N3)s1 | 72.3
73 | CC(c1ccccn1)N(C)Cc1ccc(-n2ccnc2)cc1 (stereo not drawn) | 37.6
